Measurements: PubChem BioAssay AID1117319 (Southern Research Institute, 2015)
“And” between values parts separate entries of the source, which are not always exact repeats. Equal values may be shown once. Hit rate of the full screen: of about 260,000 compounds, about 1,500 (0.58%) were called active. Inconclusive results (about 5%) are left out.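 The calls were made as follows: active = inhibition above a set limit at one or more doses, reproduced on every date tested; inconclusive = results disagree between test dates, or hit never tested in dose response; inactive = the rest.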 Not all results are given here. Measured potencies and affinities stand elsewhere.

These molecules were tested against Virion infectivity factor (Human immunodeficiency virus type 1 group M subtype B (isolate BH10)) + Virion infectivity factor (Human immunodeficiency virus type 1 group M subtype B (isolate BRU/LAI)) + Virion infectivity factor (Human immunodeficiency virus type 1 group M subtype B (isolate PCV12)) + Virion infectivity factor (Human immunodeficiency virus type 1 group M subtype B (isolate HXB2)) + DNA dC->dU-editing enzyme APOBEC-3G (Homo sapiens) (UniProt P69720+P69721+P69722+P69723+Q9HC16) (assay: inhibitors of Vif binding to APOBEC3G peptide, primary screen, biochemical, TR-FRET, GST-Vif 1-94, biotin-A3G peptide, dose response retest (AID 1117319;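 also: Vif residues 1-94 fused to GST binding biotinylated APOBEC3G peptide 110-148; 0% = full assay without inhibitor and 100% = GST in place of GST-Vif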)). Details: stronger effect = higher value.
With `Cc1csc(NC(=O)C2CCCCN2S(=O)(=O)c2ccccc2)n1` (stereo not given) the inhibition was 1.7% (inactive). In the case of `COc1cccc(NC(=O)CSc2nc(N)cc(N)n2)c1`, the inhibition is reported as 3.65% (inactive). In the case of `COc1cccc(NC(=O)CSc2ccc(-c3ccco3)nn2)c1`, the inhibition is reported as 3.97% (inactive). In the case of `O=C(CSc1n[nH]c(-c2ccco2)n1)Nc1ccccc1`, the inhibition is reported as 5.48% (inactive). For `CCc1nnc(SCC(=O)Nc2ccc(C(C)=O)cc2)nc1CC`, the inhibition was 2.81% (inactive). For `CC(=O)c1ccc(NC(=O)CSc2ccc(-c3ccco3)nn2)cc1`, the inhibition was -1.56% (inactive). `Cc1ccc(NC(=O)CSc2nnc(-c3ccco3)c(-c3ccco3)n2)cc1` was tested, and the inhibition was 25.5% (inactive). In the case of `COc1ccc(CCNC(=O)COC(=O)/C=C/c2ccc(OCC#N)c(OC)c2)cc1OC`, the inhibition is reported as 5.39% (inactive). In the case of `CC(=O)Nc1ccc(NC(=O)Cn2ccc([N+](=O)[O-])n2)cc1`, the inhibition is reported as 11.7% (inactive). `COc1cccc(C2CC(c3cccs3)=NN2C(=O)CSC2=NN3CCCC(=O)N=C3S2)c1OC` (stereo not given) was tested, and the inhibition was 0.81% (inactive). For `O=C(c1ccco1)N1CCN(Cc2cc(=O)c(OCc3cccc(F)c3)co2)CC1`, the inhibition was -1.67% (inactive). In the case of `S=c1nc(-c2ccccc2)oc2c1CCCC2`, the inhibition is reported as 2.15% (inactive). With `O=[N+]([O-])c1ccc(-c2nc(=S)c3c(o2)CCCC3)cc1` the inhibition was 0.66% (inactive). For `Cc1nc2oc3ccccc3c(=O)c2cc1C(=O)O`, the inhibition was -10.2% (inactive). `Cc1ccc(C)c(N2CCN(S(=O)(=O)c3ccc4c(c3)CCC(=O)N4)CC2)c1` was tested, and the inhibition was 24.6% (inactive). With `COc1ccc(C(=O)COC(=O)CNC(=O)c2ccc(Cl)cc2Cl)c(OC)c1` the inhibition was 3.17% (inactive). In the case of `CCOc1ccc(NC(=O)CSCc2cnn(-c3ccccc3)c2-n2cccc2)cc1`, the inhibition is reported as -1.2% (inactive). `Cc1cc(C)cc(NC(=O)CSCc2cnn(-c3ccccc3)c2-n2cccc2)c1` was tested, and the inhibition was -0.62% (inactive). With `O=C(NCCn1ccc2ccccc21)C1CCCCC1` the inhibition was -2.31% (inactive). For `Cc1cc2ccccc2n1CCNC(=O)C1CCCC1`, the inhibition was 23.5% (inactive). For `CC(C)CC(=O)NCc1ccc2[nH]c3c(c2c1)CCCC3`, the inhibition was 5.99% (inactive). With `O=C(CCN1CCC(c2ccc(Cl)s2)=N1)c1ccc(Cl)s1` the inhibition was -2.16% (inactive). For `CC(=O)NCC(=O)NC(Cc1ccccc1)C(N)=O` (stereo not given), the inhibition was 18.9% (inactive). `COc1cc(/C=C(\C#N)C(=O)N2CCOCC2)cc(Br)c1O` was tested, and the inhibition was -3.89% (inactive). For `NC(=O)/C(=C\c1ccco1)NC(=O)c1ccco1`, the inhibition was 13.1% (inactive). `CC(=C\C(=O)O)/C(=C/c1ccco1)C(=O)O` was tested, and the inhibition was 29.9% (inactive). For `Cc1ccc2sc(N(CCCN(C)C)C(=O)c3ccc(S(=O)(=O)N4CCOCC4)cc3)nc2c1C`, the inhibition was 7.87% (inactive). `C=CCOc1c(CNc2ccc(C(=O)O)cc2)cccc1OCC` was tested, and the inhibition was 5.17% (inactive). For `COc1cc(CNC(C)(C)CO)cc(Br)c1OCc1ccccc1`, the inhibition was 14.2% (inactive). With `O=C(O)c1ccc(CNCc2cccc(OCc3ccc(F)cc3)c2)cc1` the inhibition was -2.79% (inactive). In the case of `CCOc1ccccc1CNc1ccc(O)cc1`, the inhibition is reported as -1.14% (inactive). `CCOc1cc(CNc2ccccc2)cc(Br)c1OCc1ccc(F)cc1` was tested, and the inhibition was -2.02% (inactive). For `O=[N+]([O-])c1ccc(COc2cccc(CNc3ccc(F)cc3)c2)cc1`, the inhibition was 26.4% (inactive). With `Fc1cccc(COc2ccccc2CNc2ccccc2)c1` the inhibition was 8.86% (inactive). With `CCOc1cccc(CNn2cnnc2)c1OCc1ccccc1Cl` the inhibition was 3.09% (inactive). In the case of `O=C(c1cccn2c(=O)c3ccccc3nc12)N1CCN(Cc2ccc3c(c2)OCO3)CC1`, the inhibition is reported as 3% (inactive). In the case of `CN(C)CCn1cnc2c(c1=N)C(c1ccccc1)c1ccc3ccccc3c1O2` (stereo not given), the inhibition is reported as -7.72% (inactive). For `CC1(C)Cc2ccccc2C(C(=O)c2ccccc2)=N1`, the inhibition was -10.3% (inactive). In the case of `CCOC(=O)c1cc2sccc2n1CC(=O)N1CCCc2ccccc21`, the inhibition is reported as -4.99% (inactive). For `CCN1CCN(CC(=O)N2N=C(c3cccs3)CC2c2ccc(C)cc2)C(=O)C1=O` (stereo not given), the inhibition was 1.42% (inactive). In the case of `Cc1csc(NC(=O)COc2ccc3c(C)cc(=O)oc3c2)n1`, the inhibition is reported as -13.9% (inactive). With `Cc1cccc(N2CCN(C(=O)CCNS(=O)(=O)c3ccc4c(c3)CCC(=O)N4)CC2)c1C` the inhibition was -0.88% (inactive). In the case of `CC(=O)c1ccc(N2CCN(C(=O)c3cc(C)on3)CC2)cc1`, the inhibition is reported as 11.8% (inactive). With `CC(c1cccs1)N(C)Cc1nc(CCc2ccccc2)no1` (stereo not given) the inhibition was 2.69% (inactive). With `CN1C(=O)[C@H]2[C@@H](c3ccc(C(F)(F)F)cc3)N[C@]3(CCCN(CC4CCCCC4)C3=O)[C@H]2C1=O` the inhibition was 2.73% (inactive). In the case of `CCN(CC(=O)NC1CCS(=O)(=O)C1)C(=O)C(c1ccccc1)c1ccccc1` (stereo not given), the inhibition is reported as 1.78% (inactive) and 11.2% (inactive). With `CC(=O)N1CCN(S(=O)(=O)c2cccc(C(=O)NNC(=O)COc3c(C)cccc3C)c2)CC1` the inhibition was -12.3% (inactive). In the case of `N#CCN1C(=O)C(=O)N(Cc2cccc(C(F)(F)F)c2)C1=O`, the inhibition is reported as -1.35% (inactive). In the case of `CC(NC(=O)c1ccccc1[N+](=O)[O-])C1CC2CCC1C2` (stereo not given), the inhibition is reported as 1.73% (inactive). For `O=C(Nn1cnc2ccccc2c1=O)c1ccc([N+](=O)[O-])cc1`, the inhibition was -7.54% (inactive). For `c1ccc(CNn2nnnc2-c2ccccc2)cc1`, the inhibition was 1.36% (inactive). For `Oc1ccc(NCc2ccc(OCc3ccccc3)cc2)cc1`, the inhibition was 17.4% (inactive). In the case of `O=[N+]([O-])c1ccc(COc2cccc(CNc3ccc(Br)cc3)c2)cc1`, the inhibition is reported as 2.31% (inactive). In the case of `CN(C)S(=O)(=O)c1ccc(N2CCCC2)c(C(=O)Nc2nc3c(ccc4ccccc43)s2)c1`, the inhibition is reported as -35.6% (inactive). With `O=C(NCc1nnnn1-c1ccc(F)c(F)c1)C(=O)c1c[nH]c2ccccc12` the inhibition was 11.1% (inactive). In the case of `Cc1cccc(N2CCN(C3=NC(=O)C(Cc4ccccc4)S3)CC2)c1` (stereo not given), the inhibition is reported as 14.4% (inactive). With `O=C1C=Cc2ccccc2/C1=C/c1[nH]c(=O)[nH]c1O` the inhibition was -10.7% (inactive). `CCN1C(=C2C(=O)c3ccccc3C2=O)C=Cc2ccccc21` was tested, and the inhibition was 26.5% (inactive). For `O=C1CC(NS(=O)(=O)c2cccnc2)CN1c1ccc(F)cc1` (stereo not given), the inhibition was -4.88% (inactive). `N#Cc1ccccc1Sc1ccccc1C(=O)Nc1ccc(Br)cc1` was tested, and the inhibition was 5.46% (inactive).
